G9a block = blocks human histone lysine methyltransferase G9a. G9a H3K9 monomethylation, AlphaScreen, 2 h. AID 504332. Q96KQ7. Potency, µM (series often up to 102 µM), for the others: at the highest dose activity, negative = inhibition, hits mostly inhibitors. 350,000 compounds, 8.8% hits; also: % is scaled to controls: 0 for no effect and ±100 for the full control effect; nearly all actives have a fitted effect of over 75% in size
Target sequence (Q96KQ7 913-1193 limits assumed): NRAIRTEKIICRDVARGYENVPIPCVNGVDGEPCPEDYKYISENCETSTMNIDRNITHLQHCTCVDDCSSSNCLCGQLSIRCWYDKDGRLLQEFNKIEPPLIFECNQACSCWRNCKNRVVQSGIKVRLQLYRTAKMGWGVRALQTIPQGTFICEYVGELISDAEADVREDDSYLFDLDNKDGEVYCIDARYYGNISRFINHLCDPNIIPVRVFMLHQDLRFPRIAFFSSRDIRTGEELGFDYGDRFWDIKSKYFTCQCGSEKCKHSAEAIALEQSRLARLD
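Signal arises when biotinylated H3K9 peptide, once monomethylated, bridges streptavidin donor and antibody-captured acceptor beads. Enzyme at 20 nM was preincubated 15 min with test compounds; peptide 500 nM and SAM 20 uM then reacted for 2 h.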
JMJD2A Tudor inh = inhibitors of human JMJD2A Tudor domain; O75164; AlphaScreen JMJD2A-Tudor / H3K4me3 peptide binding; Potency, µM (series often up to 114 µM), inactives show at the top dose activity change, negative = inhibition, actives largely listed as inhibitors; 390,000 compounds, 4.4% hits; also: % is scaled to controls: 0 for no effect and ±100 for the full control effect; nearly all actives have a fitted effect of over 50% in size
BAZ2B inh = inhibitors of human BAZ2B bromodomain; 360,000 compounds, 4.4% hits; AID 504333; Potency, µM (titrated, usually from 114 µM), for inactives: at the top dose activity change, negative = inhibition, actives largely listed as inhibitors; AlphaScreen BAZ2B-H3K14Ac peptide displacement; also: % is scaled to controls: 0 for no effect and ±100 for the full control effect; nearly all actives have a fitted effect of over 60% in size
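Inhibition is scored as reduced AlphaScreen emission. The BAZ2B/b-H3(5-23)K14Ac complex (50 nM each) in PBS pH 7.4, 0.01% Tween-20 meets compound (up to 110 uM) for 30 min at RT before bead addition.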
HP1b chromo inh = HP1-beta chromodomain-methylated histone interaction inhibition; AID 540317; Potency, µM (doses to about 114 µM), inactives show top-dose activity change, negative = inhibition, most hits filed as inhibitors; AlphaScreen HP1-beta / biotin-H3K9me3 peptide binding; 390,000 compounds, 0.56% hits; also: nearly all actives have a fitted effect of over 70% in size
Target sequence (P83916 whole entry, looked up): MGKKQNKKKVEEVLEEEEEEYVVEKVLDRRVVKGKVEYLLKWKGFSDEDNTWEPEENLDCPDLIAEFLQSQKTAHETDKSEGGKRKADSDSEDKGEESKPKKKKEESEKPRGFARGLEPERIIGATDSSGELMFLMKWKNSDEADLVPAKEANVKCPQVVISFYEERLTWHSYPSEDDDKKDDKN
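Compound inhibition of the preformed complex between 50 nM HP1-beta and 50 nM biotinylated H3K9me3 peptide was read by AlphaScreen. Buffer was PBS pH 7.4 with 0.01% Tween-20. Incubations ran 30 min at room temperature, with 10 ug/mL donor/acceptor beads.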
L3MBTL1 block = inhibitors of human L3MBTL1 | AlphaScreen L3MBTL1–H3K9me1 peptide binding | Q9Y468 | 230,000 compounds, 0.66% hits | Potency, µM (doses to about 57.1 µM), without a hit: at the highest dose activity, negative = inhibition, actives largely listed as inhibitors; also: % is scaled to controls: 0 for no effect and ±100 for the full control effect; nearly all actives have a fitted effect of over 60% in size
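Read-out is AlphaScreen signal from streptavidin donor and nickel chelate acceptor beads (10 ug/mL final each) bridging L3MBTL1 (50 nM) and biotinylated K9-monomethylated H3(1-15) peptide (75 nM), after 30 min compound exposure at room temperature.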
* marks the source's active call; other numbers are inactive results; ? = inconclusive; nt = not tested or not shown; [ ] = remark or other dose. This is a sample that favours compounds with a hit; in the whole collection about 11% have one here. Calls follow the shape of the dose curve; as a rule, active = well fitted inhibition curve with a large enough effect; inconclusive = small, poorly fitted or top-dose-only effect; inactive = no such curve, though single readings can be large or run the other way. Potency is read from the fitted curve at half-maximal effect.

SMILES | G9a block | JMJD2A Tudor inh | BAZ2B inh | HP1b chromo inh | L3MBTL1 block
N#Cc1cccc(S(=O)(=O)NCC(=O)NCc2ccc3c(c2)OCO3)c1 | ? | -9% | 11% | 36% | -1%
COc1ccc(NC(=S)Nc2cccc(Cl)c2)cc1OC | 50µM* | 0% | -25% | 4% | -13%
CN(C)c1ccc(/C=C/C(=O)c2ccccc2O)cc1 | 8.9µM* | 10µM* | nt | 13µM* | nt
CC(C)Cn1c(-c2ccc(Br)o2)n[nH]c1=S | 1.8µM* | 4% | -9% | 29% | -3%
O=C(Nc1ccc(-c2ccc([N+](=O)[O-])cc2)cc1)c1ccccc1F | 50µM* | -6% | -11% | 22% | 4%
CCOC(=O)c1ccc(NC(=O)Cn2ncc3c(C)n(Cc4ccccc4F)c(C)c3c2=O)cc1 | 3%[59 µM] | -12% | -1% | 38% | nt
Cc1cc(Cl)c(OCCCNC2CCCC2)c(Br)c1 | 10µM* | 22µM* | ? | -37% | 1%
Cc1cc(=O)oc2c3c(cc(OCC(=O)NCC4CCC(C(=O)O)CC4)c12)OC(C)(C)CC3 (centres undefined) | nt | -12% | -5% | 20% | nt
Cc1ccc(S(=O)(=O)Nc2cc(C)c(O)cc2C)cc1 | 50µM* | -16% | -21% | 23% | 1%
CN(C)c1ccc(CNC(=O)c2ccc(Cn3c(=O)c4cccn4c4cccnc43)cc2)cc1 | -26%[59 µM] | -6% | -20% | 28% | nt
COC(=O)c1sccc1S(=O)(=O)N1CCN(c2cccc(C)c2)C(C)C1 (centres undefined) | 2%[59 µM] | -30% | -38% | -11% | nt
c1ccc(CSc2nc3ncccn3n2)cc1 | 1%[12.7 µM] | 14% | 7% | 49% | 4%
O=c1[nH]c(=S)[nH]c2nc(-c3cccs3)cc(C(F)(F)F)c12 | 79µM* | -15% | -6% | 36% | nt
CCOC(=O)c1c(NC(=O)c2cc(-c3ccc(O)cc3)on2)sc(C(C)=O)c1C | 22µM* | -24% | -9% | 26% | -12%
CCC(C)(C)c1ccc(OC(=O)c2cccnc2Cl)cc1 | 123% | 130% | 116% | 153% | nt
COc1ccc(OC)c(NC(=O)CN(C)S(=O)(=O)c2ccc(C(=O)N3CCOCC3)s2)c1 | 6%[59 µM] | -8% | -17% | 1% | nt
CCOC(=O)N1CCN(/[N+]([O-])=N/Oc2ccc([N+](=O)[O-])cc2[N+](=O)[O-])CC1C (centres undefined) | nt | -27% | nt | 10% | nt
Cc1ccc(Cl)cc1-n1ncc2c(N3CCN(Cc4ccccc4)CC3)ncnc21 | 5%[59 µM] | -22% | -6% | 42% | nt
CCc1cccc(C)c1NC(=O)Cn1ccn(-c2cccc(OC)c2)c(=O)c1=O | -3%[59 µM] | 6% | 2% | 27% | nt
CCN1C=C(Cc2cccs2)C2=C(C1)C(c1cccs1)C(C#N)=C(N)O2 (centres undefined) | ? | ? | 35µM* | -34% | ?
COc1ccc(-c2nnc(SCCOc3ccccc3C)o2)cc1OC | -35%[59 µM] | -4% | 0% | 49% | nt
O=C1NC(=O)C2(CCCCCC2)N1 | nt | -8% | nt | 43% | nt
O=S(=O)(O)c1cc(O)c2c(O)c(N=Nc3cc(Cl)ccc3O)c(S(=O)(=O)O)cc2c1 | 10µM* | 10µM* | 11µM* | 20µM* | nt
CCN(C(=O)COC(=O)CCCOc1ccc(Cl)cc1C)c1c(N)n(Cc2ccccc2)c(=O)[nH]c1=O | nt | -22% | nt | 23% | nt
S=C(Nc1cccc2ccccc12)Nc1cccc2ccccc12 | nt | -26% | nt | -23% | nt
SMILES | G9a block | JMJD2A Tudor inh | BAZ2B inh | HP1b chromo inh | L3MBTL1 block
Cc1ccccc1-n1nnnc1SCC(=O)Nc1ccc(N2CCN(C)CC2)cc1 | 50µM* | ? | -32%[57.1 µM] | 38% | nt
N#Cc1nc(Cc2cccc3ccccc23)oc1N1CCN(c2ccccc2)CC1 | 22µM* | ? | ? | ? | nt
Oc1ccc(/C=N/N2CCN(C3c4ccccc4-c4ccccc43)CC2)cc1O | nt | 40µM* | 40µM* | 50µM* | -10%
CCCCC(c1nnnn1CCOC)N1CCN(C(=O)c2ccco2)CC1 (centres undefined) | ? | 12%[11.4 µM] | 50µM* | 30% | nt
O=C(O)c1ccc(S(=O)(=O)N[C@H](Cc2ccc(O)cc2)C(=O)O)cc1 | ? | -19% | -6% | nt | ?
Cc1[nH]c(=O)cc2ccccc12 | 25µM* | 5% | -29% | 54% | -3%
Nc1ncnc2c1nc(Br)n2[C@@H]1O[C@H]2COP(=O)(O)O[C@@H]2[C@@H]1O | 36%[59 µM] | nt | nt | nt | nt
COc1cccc(CNC(=O)c2ccc(NC(=O)N3CCCCc4ccccc43)cc2)c1 | -6%[59 µM] | -18% | 0% | -1% | nt
Cc1cc(-c2n[nH]c(=S)n2-c2ccccc2C)cs1 | 1.3µM* | 35µM* | -4% | 20% | 1%
Cc1ccccc1CNC(=O)CCC(=O)N1CCSc2ccccc21 | 5%[59 µM] | -17% | -26% | 14% | nt
COc1cccc(OC)c1C(=O)Nc1ccc(S(=O)(=O)Nc2nccc(C)n2)cc1 | -2%[59 µM] | -4% | 3%[57.1 µM] | 37% | nt
COCCN(CCOC)c1ncc(Cl)c(C(=O)c2c(C)cc3ccccn23)n1 | 40µM* | -20% | -4% | -6% | -3%
c1ccc2cc(-c3cc4ccccn4c3)ccc2c1 | 35µM* | ? | ? | -25% | nt
CC(=O)Nc1ccc2c(c1)C(C)(C)C(C)N2C (centres undefined) | 18µM* | -17% | ? | 21% | nt
CC(C)C(=O)Nc1ccc(NC(=O)c2ccccn2)cn1 | 25µM* | ? | -5% | 14% | 6%
CCOC(=O)c1cccc(NC(=O)c2oc3c(c2C)-c2nn(CC)cc2CC3)c1 | -40%[59 µM] | -19% | -11% | 39% | nt
Cc1ccc(NC(=O)CSc2ccc(C(N)=O)cc2[N+](=O)[O-])cc1C | -28% | 14µM* | -15% | 6% | -4%[11.4 µM]
O=C(/C=C/c1ccco1)N(Cc1ccc(F)cc1)C1CCS(=O)(=O)C1 (centres undefined) | nt | -18% | -6% | 12% | 4%
Cc1c(C)n(C)c2ccc(C(=O)NCc3cccc(F)c3)cc12 | ? | ? | ? | 0% | nt
CCOC(=O)c1[nH]c(C)c(/C(O)=C2\C(=O)C(=O)N(CCN(C)C)C2c2ccncc2)c1C (centres undefined) | -49%[12.7 µM] | -12% | -9% | 22% | nt

Screening data from PubChem.
